# Rows were chosen to be rich in hits. Some 17% of all compounds tested hit in one or more screens of this group.
# ClpP mod: qHTS Assay for Activators of ClpP; ATP-dependent Clp protease proteolytic subunit (Bacillus subtilis (strain 168)), P80244; purified B. subtilis ClpP, FRET peptide cleavage, 20 min; Potency, µM (highest dose often 57.5 µM), for inactives: top-dose activity change, negative = active; 340,000 compounds, 1.9% hits; active = well fitted falling curve with a large enough effect; inconclusive = small, poorly fitted or top-dose-only effect; inactive = no such curve, though single readings can be large or run the other way; note: the source files actives as falling curves though it sought activators and does not explain the sign; nearly all actives have a fitted effect of over 65% in size
#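 ClpP 10 microg/mL final, pH 8 Tris/KCl buffer with BSA, glycerol, Tween-20; compound pinned in; FRET-FV substrate; RT 20 min; Ex320/Em430; ΔFRET vs ADEP 5.8 microM, DMSO, no enzyme.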
# TDP1 block: blocks human tyrosyl-DNA phosphodiesterase 1 | Q9NUW8 | recombinant TDP1, AlphaScreen DNA substrate cleavage | Potency, µM (highest dose often 130 µM), inactives show top-dose activity change, negative = inhibition, usual class: inhibitors | 350,000 compounds, 0.28% hits | AID 485290; note: % is set by controls: 0 for no effect and ±100 for the full control effect; nearly all actives have a fitted effect of over 40% in size
# Target sequence (Q9NUW8 whole entry, looked up): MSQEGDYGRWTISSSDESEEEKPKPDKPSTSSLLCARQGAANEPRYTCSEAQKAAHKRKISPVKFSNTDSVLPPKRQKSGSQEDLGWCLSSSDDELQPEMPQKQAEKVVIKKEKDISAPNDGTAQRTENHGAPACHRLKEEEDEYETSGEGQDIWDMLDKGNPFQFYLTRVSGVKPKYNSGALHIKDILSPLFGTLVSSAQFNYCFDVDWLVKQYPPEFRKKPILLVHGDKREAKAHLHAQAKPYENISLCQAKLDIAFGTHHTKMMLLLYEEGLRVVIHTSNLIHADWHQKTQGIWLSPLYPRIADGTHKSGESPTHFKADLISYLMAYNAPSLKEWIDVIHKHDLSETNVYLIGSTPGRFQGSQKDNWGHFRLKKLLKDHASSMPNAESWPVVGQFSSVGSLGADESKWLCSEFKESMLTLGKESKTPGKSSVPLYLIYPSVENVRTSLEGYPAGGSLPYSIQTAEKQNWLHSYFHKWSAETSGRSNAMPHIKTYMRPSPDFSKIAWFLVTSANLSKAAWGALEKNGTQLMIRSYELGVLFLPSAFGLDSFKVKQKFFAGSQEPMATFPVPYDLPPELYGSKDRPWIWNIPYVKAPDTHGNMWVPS
#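 AlphaScreen read-out: signal falls as enzyme removes the 3' tyrosine-FITC from a 5'-biotinylated DNA oligo (15 nM, 5 min, RT). Enzyme was E. coli-made recombinant Tdp1 at 1 nM, exposed to compound for 15 min beforehand; beads 10 ug/ml, 10 min.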
# DT40 TDP1 no CPT: qHTS for Inhibitors of human tyrosyl-DNA phosphodiesterase 1 (TDP1): qHTS in cells in absence of CPT. DT40 Tdp1-/- hTDP1 cells, no CPT, ATP luminescence, 48 h. 420,000 compounds, 15% hits. Potency, µM (series often up to 46.2 µM), without a hit: at the top dose activity change, negative = growth inhibition, usual class: inhibitors; note: % is set by controls: 0 for no effect and ±100 for the full control effect; nearly all actives have a fitted effect of over 55% in size
#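 Chicken DT40 Tdp1-/- cells stably complemented with human TDP1 were seeded at 400 cells/well with DMSO in place of 20 nM camptothecin. After compound pinning, cells grew at least 48 hr at 37 °C; viability read by CellTiter-Glo luminescence.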
# DT40 TDP1 CPT: growth inhibition of DT40 Tdp1-/-;hTDP1 cells with camptothecin (screen for TDP1 inhibitors) | 420,000 compounds, 12% hits | Potency, µM (top dose mostly 46.2 µM), for inactives: at the highest dose activity change, negative = growth inhibition, usual class: inhibitors | chicken DT40 Tdp1-/-;hTDP1 cells + 20 nM CPT, ATP luminescence, 48 h; note: % is set by controls: 0 for no effect and ±100 for the full control effect; nearly all actives have a fitted effect of over 55% in size
#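 Chicken DT40 Tdp1-/- cells complemented with human TDP1, 400 cells/well, exposed to compounds plus 20 nM camptothecin for at least 48 h at 37 C; viability read as ATP content by CellTiter-Glo luminescence.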
# * marks the source's active call; other numbers are inactive results; u = inconclusive; x = no result given; [ ] = another dose, or the depositor's remark. Unless noted, calls come from the whole dose curve; as a rule, active = well fitted curve in the direction sought with a large enough effect; inconclusive = small, poorly fitted or top-dose-only effect, or another doubt; inactive = no such curve, though single readings can be large; an effect the other way counts as inactive or inconclusive. Potency is the fitted concentration of half-maximal effect.
SMILES,ClpP mod,TDP1 block,DT40 TDP1 no CPT,DT40 TDP1 CPT
CN1CCc2cc3c(c4c2C1CC41CCC(=NO)CC1)OCO3 (stereo not given),32µM*,7%,0%,3%
COC(=O)c1ccccc1NC(=O)c1cccc(COc2ccccc2Cl)c1,25µM*,-11%,8.2µM*,9.2µM*
CCCCOC(=O)c1ccc(NC(=O)CSC2=Nc3ccccc3C3CC=NN23)cc1 (stereo not given),-8%,3%,u,23µM*
Cc1ccc(CNC(=O)CS(=O)Cc2nc(-c3cccs3)oc2C)cc1 (stereo not given),-2%,3%,u,23µM*
O=C(CSc1nnc(-c2ccco2)n1-c1ccccc1)NCC1CCCO1 (stereo not given),32µM*,5%[56.1 µM],-11%,-26%
O=C(Nc1ccc2nc(SCC(=O)N3CCOCC3)sc2c1)c1ccccc1Cl,-2%,2%,18µM*,u
COc1ccc(OCC(=O)OCc2cc(=O)n3nc(C4CCCCC4)sc3n2)cc1,u,8%,4%,2%
COC(=O)[C@H](CC(C)C)NC(=O)Cn1cnc2c(NCc3ccccc3)ncnc21,0%,0%[56.1 µM],-5%,-16%
COc1ccc(CNC(=O)c2cccc(N3CCCS3(=O)=O)c2)cc1,2%,5%,-19%,-23%
COc1ccc(CCNC(=O)C(=O)N/N=C/c2cccs2)cc1OC,x,6%,0%,6%
Cc1ccc(C(=O)N/N=C\c2ccc([N+](=O)[O-])o2)cn1,x,0%,12µM*,u
O=S(=O)(c1ccc(Cl)cc1)N1CCN(c2ncnc3sccc23)CC1,-13%,-1%,5.8µM*,6.5µM*
COc1ccc(CC(=O)NC2CC(=O)N(c3ccc4c(c3)OCCO4)C2)cc1 (stereo not given),2%,3%,10%,-4%
CC(C)(C)CNC(=O)[C@]1(C)CCC[C@@]2(C)C3CC[C@@]4(C)C[C@]3(CCC21)CC4=O (stereo not given in full),3%,1%,23µM*,u
CCCCCCC(O)(c1ccccc1)C(CN1CCOCC1)c1ccccc1 (stereo not given),3%,x,23µM*,18µM*
CNC(=O)c1cc2ccc(OC)cc2oc1=O,84%,2%,-4%,-19%
CSCCC(NS(=O)(=O)c1ccc2c(c1)OCCO2)C(=O)N(C)Cc1ccc(C)cc1 (stereo not given),1%,6%,15µM*,u
O=C(COc1cccc(C(F)(F)F)c1)Nc1ccc(S(=O)(=O)N2CCCC2)cc1,-1%,7%,u,23µM*
Cc1oc(-c2ccccc2NC(=O)c2ccsc2)nc1CN(C)CC1CC=CCC1 (stereo not given),x,x,4%,-3%[9.04 µM]
Cc1ccc2c(c1)c(/C=C/c1cc[n+](C)cc1)c(C)n2C,1%,x,0.41µM*,0.52µM*
CN(C)c1ccc(/C=C2\CCCCC2=O)cc1,-1%,4%,u,20µM*
COc1ccc(C2=Nc3ccc(OC(F)(F)F)cc3NC(c3cccnc3)=N2)cc1,5%,5%,6.5µM*,10µM*
CN(NC(=O)c1ccc(Cl)cc1)c1nc(-c2ccccc2)nnc1C(F)(F)F,0%,0%,15µM*,21µM*
COc1ccccc1C(=O)Nc1cccc2cccnc12,x,-6%,u,u
COc1ccc(-c2coc3cc(O)ccc3c2=O)cc1OC,-29%,-4%,-2%,0%
SMILES,ClpP mod,TDP1 block,DT40 TDP1 no CPT,DT40 TDP1 CPT
Cc1cccc2c(C(O)c3c[nH]c4c(C)cccc34)c[nH]c12,4%,x,u,u
COc1ccc(N(C(=O)CCl)C(C(=O)NCCc2ccccc2)c2cccs2)cc1Cl (stereo not given),1%,0%,1.5µM*,2.6µM*
Cc1c(Cl)cccc1NS(=O)(=O)c1cc2c(cc1F)NC(=O)CC2,x,0%,x,x
Cc1ccc(C(=O)Nc2ccc3nc(SCC(=O)N4CCCc5ccccc54)sc3c2)cc1,20µM*,1%,7.3µM*,12µM*
O=C(CSc1nc2ncccc2[nH]1)Nc1cc(F)ccc1F,-3%,2%,u,-3%
CCOc1ccccc1C(=O)Oc1c(S(=O)(=O)c2ccc(C)cc2)c(C)nn1-c1ccccc1,-10%,-2%,21µM*,10µM*
O=C(Nc1ccc(OC(F)F)cc1)c1cc(S(=O)(=O)N2CCOCC2)ccc1F,2%,3%,u,u
O=C(NCc1ccc(F)cc1)c1cccnc1C(=O)O,-1%,x,-5%,45%
O=C(NCc1cccc(C(F)(F)F)c1)C1CC(c2c(Cl)cccc2Cl)=NO1 (stereo not given),1%,-2%,16µM*,16µM*
CC(C)(C)c1ccc(C2C(C(=O)c3ccco3)=C(O)C(=O)N2CC2CCCO2)cc1 (stereo not given),x,12%,18µM*,u
O=C(Nc1ccccc1)N(Cc1cccc(Cl)c1)c1ccccn1,1%,-1%,u,23µM*
C[C@H](CO)N1C[C@H](C)[C@H](CN(C)C(=O)CC2CC2)Oc2cc(Br)ccc2S1(=O)=O,2%,x,-8%,-6%
COc1ccc(Cl)cc1NC(=O)CN(C)C(=O)/C=C/c1ccco1,-3%,1%,-20%,-25%
CC1CC(C)CN(C(=O)C2CCN(S(=O)(=O)c3cccs3)CC2)C1 (stereo not given),x,10%,u,0%
CCC(C)C(=O)OC1CCC=C2C=CC(C)C(CCC3CC(O)CC(=O)O3)C21 (stereo not given),1%,x,23µM*,u
CCOc1ccc(C(=O)NC(=S)Nc2ccccc2N2CCC(C)CC2)cc1[N+](=O)[O-],0%,9%,16µM*,u
OC(c1ccccc1)c1nc(-c2ccccc2)cs1 (stereo not given),-2%,x,-20%,2%
O=C(COC(=O)C1CCN(c2ccc(C(F)(F)F)cn2)CC1)Nc1cc(F)ccc1F,-14%,-4%,-5%,-21%
CCCOc1nc(C)cc(COC)c1C(N)=O,-1%,3%,2%,0%
Cc1ccc(S(=O)(=O)N2CCOCC2)cc1C(=O)NCCN1C(=O)S/C(=C\c2ccccc2Cl)C1=O,-4%,5%,u,u
CC1(C)CC(=O)C=C(c2ccc(CO)cc2)C1=O,1%,x,-15%,1%
O=C(CCC(=O)N1CCN(C2CCCC2)CC1)Nc1nnc(C(F)(F)F)s1,0%,2%,13%,13%
O=C(c1ccc(CS(=O)c2ccccc2Cl)o1)N1CCN(c2cccc(C(F)(F)F)c2)CC1 (stereo not given),0%,0%,0.52µM*,0.65µM*
CN(C)c1ccc(/C=C/c2c3c(nc4ccccc24)CCCC3)cc1,-1%,x,u,u
Cc1ccc(S(=O)(=O)NC(=O)C2(C)CCN2C(=O)c2ccccc2CCc2ccccc2)nc1 (stereo not given),1%,x,-9%,0%
Cc1ccc(S(=O)(=O)N2CCN(C(=O)C3CCN(c4ncnc5sc(C)c(C)c45)CC3)CC2)c(C)c1,0%,x,3.7µM*,8.2µM*
CCOC(=O)[C@]12CCC=C1N(Cc1ccco1)C(=O)[C@H](CC(=O)N1CCC(c3ccccc3)CC1)C2,-5%,x,u,u
CC1CCN(S(=O)(=O)c2ccc3c(c2)NC(=O)CS3)CC1,0%,0%,16%,-16%
Cc1cc(NC(=O)COC(=O)c2ccccc2[N+](=O)[O-])no1,1%,6%,6%,0%
COc1cccc(COC(=O)c2ccc3c(=O)n4c(nc3c2)CCC4)c1OC,0%,2%,2%,13%
